According to paper PMC4336329 (PLoS ONE, 2015):
Hit rate of the full screen: of about 310,000 compounds, about 14,000 (4.5%) showed an effect of 50% or more. The effect is printed as a negative number. Shown is part of a subset that was picked to be rich in strong results.

Each molecule was assayed against human ether-à-go-go-related gene (hERG) potassium channel (human, UniProt Q12809) (assay: primary screen, population patch clamp on CHO cells stably expressing hERG; higher = less effect of the substance).
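Note: peak tail current of the secondary pulse compared with the same well before compound.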

Sequence of human ether-à-go-go-related gene (hERG) potassium channel (Q12809 whole entry, looked up): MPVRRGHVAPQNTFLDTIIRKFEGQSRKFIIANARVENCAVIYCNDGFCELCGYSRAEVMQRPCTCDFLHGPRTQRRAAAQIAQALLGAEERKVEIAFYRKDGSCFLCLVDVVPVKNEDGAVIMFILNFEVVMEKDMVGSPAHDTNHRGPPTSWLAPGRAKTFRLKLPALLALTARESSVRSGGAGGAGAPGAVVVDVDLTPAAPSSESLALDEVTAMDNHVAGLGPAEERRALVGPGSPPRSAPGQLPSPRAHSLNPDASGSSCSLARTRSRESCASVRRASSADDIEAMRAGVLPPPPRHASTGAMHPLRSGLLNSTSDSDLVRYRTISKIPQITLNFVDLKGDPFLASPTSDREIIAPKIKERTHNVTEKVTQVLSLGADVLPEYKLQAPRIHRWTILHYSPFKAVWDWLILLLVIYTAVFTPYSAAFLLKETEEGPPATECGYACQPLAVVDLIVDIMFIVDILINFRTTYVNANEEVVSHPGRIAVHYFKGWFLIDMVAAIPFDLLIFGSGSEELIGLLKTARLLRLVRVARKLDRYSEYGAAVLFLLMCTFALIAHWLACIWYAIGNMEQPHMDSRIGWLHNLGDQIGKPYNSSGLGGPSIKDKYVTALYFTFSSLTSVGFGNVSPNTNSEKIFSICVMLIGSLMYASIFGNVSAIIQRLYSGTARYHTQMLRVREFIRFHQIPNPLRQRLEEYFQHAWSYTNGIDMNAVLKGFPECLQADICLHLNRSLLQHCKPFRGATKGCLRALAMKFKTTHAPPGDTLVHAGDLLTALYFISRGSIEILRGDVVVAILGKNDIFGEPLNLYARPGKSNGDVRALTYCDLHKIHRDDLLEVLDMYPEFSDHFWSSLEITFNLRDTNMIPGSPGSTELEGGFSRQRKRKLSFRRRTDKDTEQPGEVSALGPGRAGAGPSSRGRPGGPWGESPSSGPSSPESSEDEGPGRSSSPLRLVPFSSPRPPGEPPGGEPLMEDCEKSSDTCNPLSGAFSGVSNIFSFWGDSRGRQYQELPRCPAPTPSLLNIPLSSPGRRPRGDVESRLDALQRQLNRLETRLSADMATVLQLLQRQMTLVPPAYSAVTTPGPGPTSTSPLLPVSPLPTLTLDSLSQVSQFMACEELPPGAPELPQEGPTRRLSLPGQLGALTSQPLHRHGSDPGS

Row | SMILES | hERG current change (%, negative = inhibition) at 10uM [%]
1 | O=C(CSc1nnc(CNC(=O)c2ccccc2)o1)c1ccc(Cl)cc1 | -30.3
2 | Nc1nonc1C(=O)NCCNc1ccc([N+](=O)[O-])cc1 | -21.9
3 | CCN1CCN(CCOc2ccc(Br)cc2C)CC1.O=C(O)C(=O)O | -46.6
4 | CCN(CCCNC(=O)C1CCN(S(=O)(=O)c2cccc3nonc23)CC1)Cc1ccccc1 | -57.2
5 | CCc1ccc(NC(=O)C(=O)N/N=C(\C)CC(=O)NCCOC)cc1 | -2.99
6 | CC(C)N(Cc1cc2ccccc2[nH]c1=O)C(=O)c1cccc([N+](=O)[O-])c1 | -13.4
7 | COc1ccc(C(C)=O)c2c1OCCO2 | -3.35
8 | c1cncc(CNc2ncnc3ccc(-c4ccoc4)cc23)c1 | -71.4
9 | C=Cc1ccc2c(c1)N(C)C(=C)S2.I | 19.7
10 | Cc1ccccc1OCC(=O)OCn1nnc2ccccc2c1=O | 19.6
11 | O=C(NC(Cc1c[nH]c2ccccc12)C(=O)O)/C(=C\c1ccccc1)NC(=O)c1ccccc1 (stereo not shown) | 9.54
12 | Cn1c(=O)c2c(nc(N3CCOCC3)n2C)n(C)c1=O | -4.44
13 | Cc1ccc(-c2nnc(SCC#CCOC(=O)c3ccco3)o2)cc1 | -6.36
14 | Cc1ccc(-c2c(C(=O)N3CCOCC3)oc(=O)c3ccccc23)cc1 | -17.8
15 | CCOc1ccc(N2CC(C(=O)NCc3ccc(F)cc3)CC2=O)cc1 (stereo not shown) | -27.3
16 | Cc1ccsc1C(=O)C1CCCN(Cc2ccn[nH]2)C1 (stereo not shown) | 6.96
17 | CCCC(=O)NC(c1ccc(Cl)cc1Cl)c1ccc2cccnc2c1O (stereo not shown) | 0.094
18 | Cc1ccc(-n2nc3ccc(NC(=O)/C=C/c4ccco4)cc3n2)cc1 | 7.32
19 | CCOC(=O)C1=C(COC(=O)CCOc2ccccc2C)NC(=O)NC1C (stereo not shown) | -28.4
20 | Cn1nc(-c2ccc(Cl)cc2)c2cc(C(=O)NCCCN3CCOCC3)sc21 | -13.1

Row | SMILES | hERG current change (%, negative = inhibition) at 10uM [%]
21 | CCOC(=O)N1CCN(S(=O)(=O)c2cc(-c3nn4c(C)nnc4c4ccccc34)ccc2C)CC1 | -29
22 | COc1ccc(OCC(=O)N2CCN(C(=O)c3ccccc3)CC2)cc1 | -12.6
23 | O=C1[C@H]2[C@@H](C(=O)N1c1cccc3ccccc13)C1(C(=O)c3ccccc3C1=O)N1CCC[C@@H]21 | -69
24 | Cc1ccc(OCC(O)CNC2CCCC2)c(C)c1.Cl (stereo not shown) | 7.48
25 | CCN1CCCC1CNC(=O)c1cc(COc2ccc(C)c(C)c2)on1 (stereo not shown) | -65.2
26 | CCOc1ccc(/C=C/[N+](=O)[O-])c2ccccc12 | -8.67
27 | COc1ccccc1C1=NCc2nnc(CSC)n2-c2ccc(Cl)cc21 | -19.1
28 | CCN(c1ccccc1)S(=O)(=O)c1cc(C(=O)OC(C)C(=O)Nc2ccc3c(c2)OCCO3)ccc1C (stereo not shown) | 14.1
29 | Cc1ccc(C)c2[nH]c(=O)c(C(c3nnnn3CCc3ccccc3)N3CCOCC3)cc12 (stereo not shown) | -59.4
30 | COc1ccccc1C(=O)NCCSCc1c(F)cccc1Cl | -15.4
31 | Cc1ccc2nc(/N=C(\N)NC(=O)NC3CCCCC3)nc(C)c2c1 | -76.4
32 | Cc1ccc(-n2ncc(C(=O)Nc3cc(Cl)ccc3C)c2C2CCNCC2)cc1C.Cl | -35.1
33 | CCNC(=O)CSc1nnc(-c2ccc(OC)cc2)n1CC(C)C | -3.51
34 | CN1CCN(C(=O)/C(=C/c2ccc(F)cc2)c2ccsc2)CC1.Cl | -70.1
35 | Nc1nc(CN2CCN(C(c3ccccc3)c3ccccc3)CC2)nc(Nc2ccccc2)n1 | -18.4
36 | COc1cccc(CNC(=O)CCC2CCCN(c3cc(C)nc(N)n3)C2)c1 (stereo not shown) | -63.5
37 | Cc1ccc2nc(-c3ccc(-c4ccccn4)s3)cn2c1 | -1.76
38 | O=C(NNc1cc(Cl)ccc1Cl)c1cccs1 | 7.63
39 | CCOC(=O)N1CCN(C(=O)Cn2c(C)cc3ccccc3c2=O)CC1 | 3.68
40 | CC(Oc1ccc([N+](=O)[O-])cc1)C(=O)NCC1CCCO1 (stereo not shown) | -7.02

Row | SMILES | hERG current change (%, negative = inhibition) at 10uM [%]
41 | COc1ccc(Cl)cc1NC(=O)CN1CCCCCC1 | -8.36
42 | Cc1cc(Cl)ccc1OCCCC(=O)N/N=C/c1cccc([N+](=O)[O-])c1 | 22.2
43 | CCOC(=O)N1CCN(c2ccc(S(=O)(=O)N(Cc3ccccc3)Cc3ccccc3)cn2)CC1 | -4.41
44 | N#CC1=C2SCN(Cc3ccccc3)CN2C(=O)CC1c1cccs1 (stereo not shown) | 6.44
45 | COc1cccc(-c2nc(N3CCN(c4ccccc4)CC3)c3ccccc3n2)c1O | 0.912
46 | Cn1c(SCC(=O)N2CCCc3ccccc32)nnc1-c1c[nH]c2ccccc12 | -10.2
47 | O=C(CNC(=O)c1ccc(Cl)cc1)c1ccc(Cl)cc1 | 7.28
48 | Cc1cccc(Nc2nc(N)c([N+](=O)[O-])c(N3CCN(C)CC3)n2)c1 | -48
49 | COc1ccccc1NC(=O)CN1CCN(c2ccccc2)CC1 | -12.7
50 | CCN1CCN(Cc2cccnc2)CC1 | 17.1
51 | COc1ccccc1NC(=S)NNC(=O)c1ccccc1Br | -70.9
52 | O=C(CN1C(=O)C2CCCCC2C1=O)N1CCN(c2ccc(F)cc2)CC1 (stereo not shown) | -12.2
53 | COc1ccc(Cn2c(=N)c(C(=O)NCC3CCCO3)cc3c(=O)n4ccccc4nc32)cc1 (stereo not shown) | -82.2
54 | COC(=O)c1[nH]c2ccccc2c1NC(=O)CN1CCN(Cc2ccc3c(c2)OCO3)CC1 | -73.7
55 | Cc1cc(C)c(S(=O)(=O)N2CCN(c3ccc([N+](=O)[O-])c(-n4nc(C)cc4C)c3)CC2)c(C)c1 | -7.91
56 | CCCN1CCN(CCCNC(=O)Cn2ncc3c4ccccc4n(C)c3c2=O)CC1 | -56.6
57 | Cc1cc(=O)[nH]c(SCCCOc2ccccc2Cl)n1 | 3.82
58 | Cc1cccc(NC(=O)c2cc(-c3cc(Cl)ccc3O)n[nH]2)c1 | 18.2
